Measured values taken from PubChem BioAssay AID449762 (Southern Research Specialized Biocontainment Screening …, 2010).
About 1,900 (0.58%) of roughly 330,000 compounds were called active. About 4% were inconclusive and are not listed. A selection follows. Entries with a potency or affinity are not part of this list. A number with no mark means an inactive call. No stated cut-off is given here; in the data, inconclusive means inhibition above about 70% without an active follow-up result; inactive means below that.

Experiment: M. tuberculosis growth inhibition, HTS (AID 449762);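 further: bacterial growth assessed after seven days of incubation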
Conditions: M. tuberculosis H37Rv growth inhibition, 7H9 media; at 25 µM; hits give high values

Row | SMILES | inhibition
1 | COC(=O)C1CCN(C(=O)/C=C/c2ccccc2)CC1 | -5.05%
2 | Cc1nn(Cc2ccccc2)c(C)c1CNC(=O)[C@H](C)N=C1NS(=O)(=O)c2ccccc21 | 6.6%
3 | Cc1cccc(-n2cc(CNCCN3CCOC3=O)c(-c3cccc(F)c3)n2)c1 | 1.99%
4 | O=C1CC2(CCCCC2)Oc2ccc(F)cc21 | -0.1%
5 | NC(N)=N/N=C/c1ccc(Br)cc1 | 10.5%
6 | CCN(Cc1ccccc1)c1ccc(/C=N/NC(=S)NC(C)C)cc1 | 10.7%
7 | NC(N)=N/N=C/c1ccccc1 | -2.68%
8 | CCN(Cc1ccccc1)c1ccc(/C=N/N2CCOCC2)cc1 | 11.3%
9 | COc1ccc(-c2oc3cccnc3c2C#CCO)cc1 | 5.48%
10 | CC(=O)N/C(=C\c1ccccc1)C(=O)N1CCOCC1 | -6.38%
11 | CN(C)CCCN1c2ccc([N+](=O)[O-])cc2CCc2cc([N+](=O)[O-])ccc21 | -1.94%
12 | CCOc1cc(/C=C\[N+](=O)[O-])ccc1OCC(=O)N1CCOCC1 | 3.95%
13 | COc1cc(/C=C/c2cccc[n+]2C)ccc1OCC(=O)Nc1ccccc1C | -9.56%
14 | COc1cccc(C(=O)c2c[nH]c(C(=O)NCCCN(C)C)c2)c1 | -4.05%
15 | COCCn1c(CN2CCN(C(=O)c3ccco3)CC2)nc2c1c(=O)n(C)c(=O)n2C | 13%
16 | CC(=O)c1ccc(OC(=O)COc2ccccc2)cc1 | -5.04%
17 | NS(=O)(=O)c1ccc(NC(=O)CSc2ncnc3ccccc23)cc1 | 0.11%
18 | CC(Sc1nnc(NC2CC2)s1)C(=O)Nc1ccc(S(N)(=O)=O)cc1 (stereo not drawn) | 8.95%
19 | O=C(CSc1nnc(NC2CCCCC2)s1)Nc1ccc2c(c1)C(=O)c1ccccc1C2=O | 4.12%
20 | CCN1CCN(c2nc3c(c(=O)[nH]c(=O)n3C)n2CCCc2ccccc2)CC1 | -0.19%
21 | COc1cc(C(C)=O)ccc1OCC(O)CN1CCN(S(=O)(=O)c2ccccc2)CC1 (stereo not drawn) | -10.5%
22 | CCOC(=O)c1cc(C)nc(SC)c1C#N | 6.64%
23 | C#CCSc1nc(C)cc(C(=O)OCC)c1C#N | 1.67%
24 | CCOC(=O)[C@@H]1[C@H]2COc3ccc(Br)cc3[C@@H]2N2C(=O)N(c3ccc(C)cc3)C(=O)[C@@]12C | -3.24%

Row | SMILES | inhibition
25 | CN(Cc1cnn(C)c1)C(=O)CC1C(=O)NCCN1Cc1cccc(Oc2ccccc2)c1 (stereo not drawn) | 3.24%
26 | Cc1sc2nc(C(C)C)nc(SCC(=O)NC3CC3)c2c1C | 0.27%
27 | Cc1c(C(=O)CN2CCCC(C)(C)C2)c2ccccc2n1C | 5.6%
28 | COc1cc(CNCCCN2CCOCC2)ccc1OCC(=O)Nc1cccc(C(F)(F)F)c1 | 0.14%
29 | CCOc1cc(CNCCCN2CCOCC2)ccc1OCC(=O)Nc1cccc2ccccc12 | 6.81%
30 | Cc1ccc(S(=O)(=O)N2CCOCC2)c(C)c1NS(C)(=O)=O | -0.81%
31 | CCN(C(=O)COc1cc(OC)ccc1C(C)=O)C1CCS(=O)(=O)C1 (stereo not drawn) | 0.77%
32 | CCc1noc(C)c1C(=O)NNC(=O)COc1cc(C)ccc1C | 0.9%
33 | Cc1ccc(NC(=O)CCS(=O)(=O)c2cccc3nonc23)cc1 | 13.6%
34 | CCc1cccc(NC(=O)CCS(=O)(=O)c2cccc3nonc23)c1 | 57.8%
35 | O=c1c(/C=N/OCc2ccc(Cl)cc2Cl)c[nH]n1-c1cccc(Cl)n1 | 34.5%
36 | O=c1c(C=Nc2ccc(Cl)cc2)c[nH]n1-c1cccc(Cl)n1 | 0.34%
37 | Cc1nc2c(C(F)(F)F)cccc2c2c1CCS2 | 0.87%
38 | Cc1cccc(NC(=O)C2CCCN(S(=O)(=O)c3c(C)nn(C)c3C)C2)c1 (stereo not drawn) | -8.6%
39 | O=C(Nc1ccccc1)c1ccccc1OS(=O)(=O)c1ccccc1 | 0.76%
40 | O=Cc1ccccc1OS(=O)(=O)c1ccccc1 | -6.41%
41 | C/C(=N\NC(=O)CN(c1ccccc1)S(C)(=O)=O)c1ccccc1O | -3.69%
42 | Cc1cc(OC(C)C(=O)NCC2CCCO2)cc(C)c1Cl (stereo not drawn) | 11.1%
43 | CCn1cnc2sc(C(=O)O)c(C)c2c1=O | -6.99%
44 | CCn1cnc2sc(C(=O)N3CCN(c4ccc(OC)cc4)CC3)c(C)c2c1=O | -8.96%
45 | Cc1ccc(-n2[nH]c(C)c(C=Nc3ccc(S(=O)(=O)Nc4nc(C)cc(C)n4)cc3)c2=O)c(C)c1 | -3.23%
46 | Cc1[nH]n(-c2ccc(Br)cc2)c(=O)c1C=Nc1ccc(S(=O)(=O)Nc2nccs2)cc1 | 68.2%
47 | C[C@H](CO)N1C[C@H](C)[C@@H](CN(C)C)Oc2c(NS(=O)(=O)c3ccccc3)cccc2C1=O | 0.58%
48 | O=C(NC1CC1)C1CCN(C2CCN(C(=O)/C=C/c3cccs3)CC2)CC1 | -5.63%
